PubChem BioAssay
Active and inactive are the calls of the source. No rule for the calls is given here. Peptide text beside a SMILES is read from it. * marks the point of attachment. CH2Cl = ClC*

Assay: viability loss with induced miR-34 in A549 – imaging, A549 dox-inducible miR-34, nuclei and caspase counts, primary screen (AID 1347080)
Details: A549 miR-34 inducible, Hoechst nuclei count, 48 h; measured here: total cells without miR-34 induction

| Structure (SMILES) | cell count |
| --- | --- |
| COC[C@H]([C@@H](O)[C@@H](O)C(=O)NCC[C@@H](C)c1nc(/C=C/C[C@H]2OC3(C[C@H](O)[C@H]2C)OC([C@@H](C[C@@H](O)[C@@H](C)[C@@H](O)[C@@H](C)/C=C(C)/C(C)=C/C=C/C(C)=C\C#N)OC)[C@@H](OP(=O)(O)O)C3(C)C)co1)N(C)C (stereo not given in full) | 312 |
| C=C(C)[C@H]1O[C@H]2CC[C@@]3(C)[C@@](O)(CC[C@H]4[C@@H]5OC(C)(C)[C@H]6C[C@@H]7C(=C)Cc8c(Cl)cc9[nH]c(c5c9c8[C@@]76O)[C@@]43C)[C@]23O[C@@H]3[C@H]1O | 826 |
| CCCCC/C=C\C/C=C\C/C=C\C/C=C\CCCC(=O)NC1CC1 | 5800 |
| O=C(CCC/C=C\C[C@@H]1[C@@H](/C=C/[C@@H](O)COc2cccc(C(F)(F)F)c2)[C@H](O)C[C@@H]1O)NC(CO)CO | 5370 |

Assay: chitosan synthesis blockers in C. neoformans – flow cytometry, Cibacron Brilliant Red staining (AID 1347148);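 also: compound exposure lasted three days at 37 degrees C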
Details: Cryptococcus neoformans chitosan, stronger effect = lower value; at 10 µM unless noted

| Structure (SMILES) | fold fluorescence |
| --- | --- |
| CCCCC/C=C\C/C=C\C/C=C\C/C=C\CCCC(=O)N[C@@H](C)CO | 6.15 (inactive) |
| C=C1[C@@H](C)[C@H]2[C@H](Cc3ccccc3)NC(=O)[C@]23OC(=O)/C=C/[C@H](O)CCC[C@@H](C)C/C=C/[C@H]3[C@@H]1O | 6.64 [at 104.2 µM] (inactive) |
| N#CC(C#N)=NNc1ccc(OC(F)(F)F)cc1 | 9.07 [at 196.7 µM] (inactive) |
| Clc1ccc(C2CC3CCC2N3)cn1 (stereo not given) | 4.32 [at 239.6 µM] (inactive) |
| C[C@H](N)C(=O)N[C@@H](C)C(=O)N[C@@H](Cc1ccccc1)C(=O)CCl (H-Ala-Ala-Phe-CH2Cl) | 4.89 [at 147.1 µM] (inactive) |
| COC[C@H]1OC(=O)c2coc3c2[C@@]1(C)C1=C(C3=O)[C@@H]2CCC(=O)[C@@]2(C)C[C@H]1OC(C)=O | 5.16 [at 116.7 µM] (inactive) |
| CC(C)(O)[C@H]1O[C@H]2CC[C@@]3(C)[C@@](O)(CC[C@H]4Cc5c([nH]c6ccccc56)[C@@]43C)C2=CC1=O | 8.47 [at 114.8 µM] (inactive) |
| COC(C/C=C/C=C/CC/C=C\CC(C)/C=C\C(=C/C(=O)O)CC(=O)O)/C(C)=C\C=C(/C)C(=O)O (stereo not given) | 5.28 [at 10.3 µM] (inactive) |
| CCOC(=O)CN1C(=O)CC(C[C@@H](O)C2C[C@@H](C)C[C@H](C)C2=O)CC1=O (stereo not given in full) | 10.9 [at 136.1 µM] (inactive) |
| CO/C1=C\C(C)=C\[C@@H](C)[C@@H](O)[C@@H](C)C/C(C)=C/C=C/[C@H](OC)[C@@H]([C@@H](C)[C@@H](O)[C@H](C)[C@@]2(O)C[C@@H](O)[C@H](C)[C@@H](C(C)C)O2)OC1=O | 11.4 [at 8 µM] (inactive) |
| COC[C@H]([C@@H](O)[C@@H](O)C(=O)NCC[C@@H](C)c1nc(/C=C/C[C@H]2OC3(C[C@H](O)[C@H]2C)OC([C@@H](C[C@@H](O)[C@@H](C)[C@@H](O)[C@@H](C)/C=C(C)/C(C)=C/C=C/C(C)=C\C#N)OC)[C@@H](OP(=O)(O)O)C3(C)C)co1)N(C)C (stereo not given in full) | 9.76 [at 5 µM] (inactive) |
